# Measurements taken from PubChem BioAssay (NCATS).
# Where “and” joins values, the source holds several entries; their conditions need not be identical. Identical values can stand only once. A number with no mark means an inactive call. Records with an inconclusive call do not appear. A call without a number means that no potency is given here. Calls of active or inactive are those of the source. Unless noted, calls follow the shape of the dose curve; as a rule, active = well fitted curve in either direction with a large enough effect (not every such curve was filed as active); inconclusive = small, poorly fitted or top-dose-only effect, or another doubt; inactive = flat fitted curve, though single readings scatter.
# Experiments:
# [1] = AP1 Signaling Pathway (AID 357);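 also: ME-180 reporter cells stimulated with EGF at its EC50 level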
# Procedure, shortened: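 Titration-series screen for positive or negative modulators of EC50 EGF-induced signaling in ME-180 cells carrying an AP-1-driven beta-lactamase reporter. After 5 hours at 37 degrees Celsius, CCF4 460nm/530nm emission ratio gave %Activity; AC50 values derived.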
# [2] = NFAT Signaling Pathway (AID 444); settings: Jurkat NFAT-bla M1, carbachol, beta-lactamase ratio, 5 h;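 also: carbachol stimulus at about its EC50 of 1 µM final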
# Procedure, shortened: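 Jurkat cells carrying an NFAT-driven β-lactamase reporter and co-transfected muscarinic M1 receptor were treated with compound plus carbachol (1 uM final, an EC50 level) for 5 h at 37 °C. CCF4 loading followed for 1 h at RT; 460/530 nm ratio gave %activity.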
# [3] = Stat Signaling Pathway (AID 446);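 also: ME-180 cervical cancer cells given 40 pM IL-6 alongside compound; SIE-controlled beta-lactamase reporter measured as 460/530 nm FRET emission ratio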
# Procedure, shortened: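 FRET read-out (405 nm excitation, 460/530 nm emission) of a beta-lactamase reporter under a STAT-inducible element in ME-180 cervical carcinoma cells. Cells with compound receive 40 pM IL-6 for 5 h. Values are normalised to AC90 stimulation and AC90 JAK-inhibitor controls.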
# [4] = target: Glucocorticoid receptor (Homo sapiens) (UniProt P04150); assay: GR-GFP Redistribution (AID 450;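 active = compounds whose dose series gives a full or clear partial fitted curve of increased nuclear translocation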; also: potency is read from the fitted curve at half-maximal effect); settings: U2OS GR-GFP nuclear translocation, laser cytometry, 2 h
# Sequence of Glucocorticoid receptor (Homo sapiens) (P04150 whole entry, looked up, the tested form may be a part): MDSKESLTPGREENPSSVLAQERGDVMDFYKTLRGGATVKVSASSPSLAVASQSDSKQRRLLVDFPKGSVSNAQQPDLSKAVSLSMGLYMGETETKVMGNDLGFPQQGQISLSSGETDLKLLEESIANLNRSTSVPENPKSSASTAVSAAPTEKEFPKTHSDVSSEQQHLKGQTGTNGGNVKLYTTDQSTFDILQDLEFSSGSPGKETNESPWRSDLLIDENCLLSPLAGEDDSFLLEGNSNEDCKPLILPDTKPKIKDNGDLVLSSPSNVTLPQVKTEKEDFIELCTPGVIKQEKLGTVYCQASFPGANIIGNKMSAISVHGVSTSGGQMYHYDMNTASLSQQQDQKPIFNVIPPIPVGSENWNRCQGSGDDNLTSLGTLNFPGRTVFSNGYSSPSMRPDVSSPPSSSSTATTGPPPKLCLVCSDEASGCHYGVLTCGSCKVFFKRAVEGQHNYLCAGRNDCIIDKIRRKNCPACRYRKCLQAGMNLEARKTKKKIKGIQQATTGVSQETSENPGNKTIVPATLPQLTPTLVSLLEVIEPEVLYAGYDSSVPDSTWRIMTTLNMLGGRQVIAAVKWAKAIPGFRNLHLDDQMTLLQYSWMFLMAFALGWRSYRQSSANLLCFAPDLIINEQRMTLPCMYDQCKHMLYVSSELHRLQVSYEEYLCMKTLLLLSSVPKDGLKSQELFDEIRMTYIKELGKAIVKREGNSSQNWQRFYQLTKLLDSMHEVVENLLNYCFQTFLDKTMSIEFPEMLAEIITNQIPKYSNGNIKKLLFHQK
# [5] = target: Lysosomal acid glucosylceramidase (Homo sapiens) (UniProt P04062); assay: Glucocerebrosidase-p2 (AID 348; in the data active = potency below about 10 µM; also: potency is read from the fitted curve at half-maximal effect); settings: purified GBA, blue fluorogenic substrate, 40 min
# Sequence of Lysosomal acid glucosylceramidase (Homo sapiens) (P04062 whole entry, looked up): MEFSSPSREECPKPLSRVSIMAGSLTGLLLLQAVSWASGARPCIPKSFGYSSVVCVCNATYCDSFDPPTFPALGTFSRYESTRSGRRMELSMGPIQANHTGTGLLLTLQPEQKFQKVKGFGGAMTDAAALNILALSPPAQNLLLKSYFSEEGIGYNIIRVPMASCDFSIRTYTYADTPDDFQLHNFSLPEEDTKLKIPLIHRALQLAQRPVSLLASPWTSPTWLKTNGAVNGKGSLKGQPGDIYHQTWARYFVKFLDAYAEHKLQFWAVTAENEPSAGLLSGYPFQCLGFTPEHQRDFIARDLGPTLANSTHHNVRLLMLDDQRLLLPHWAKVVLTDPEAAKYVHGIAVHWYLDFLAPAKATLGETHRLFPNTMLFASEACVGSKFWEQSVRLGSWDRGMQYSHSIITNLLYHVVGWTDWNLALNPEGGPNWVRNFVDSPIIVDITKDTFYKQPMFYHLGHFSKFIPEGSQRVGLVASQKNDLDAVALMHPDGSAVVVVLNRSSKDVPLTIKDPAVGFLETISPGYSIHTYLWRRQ
# Procedure, shortened: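 Normal human glucocerebrosidase (0.2 nM) with blue fluorogenic substrate (80 uM final) in citrate/phosphate pH 5.9 with 10mM sodium taurocholate, 0.01% tween-20; 40 min RT, NaOH/glycine stop; fluorescence Ex 365/Em 440; AC50 from a titration from 0.6 nM upwards.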
# [6] = target: Cytochrome P450 1A2 (Homo sapiens) (UniProt P05177); assay: p450-cyp1a2 (AID 410; calls by dose curve; also: potency is read from the fitted curve at half-maximal effect)
# Sequence of Cytochrome P450 1A2 (Homo sapiens) (P05177 whole entry, looked up): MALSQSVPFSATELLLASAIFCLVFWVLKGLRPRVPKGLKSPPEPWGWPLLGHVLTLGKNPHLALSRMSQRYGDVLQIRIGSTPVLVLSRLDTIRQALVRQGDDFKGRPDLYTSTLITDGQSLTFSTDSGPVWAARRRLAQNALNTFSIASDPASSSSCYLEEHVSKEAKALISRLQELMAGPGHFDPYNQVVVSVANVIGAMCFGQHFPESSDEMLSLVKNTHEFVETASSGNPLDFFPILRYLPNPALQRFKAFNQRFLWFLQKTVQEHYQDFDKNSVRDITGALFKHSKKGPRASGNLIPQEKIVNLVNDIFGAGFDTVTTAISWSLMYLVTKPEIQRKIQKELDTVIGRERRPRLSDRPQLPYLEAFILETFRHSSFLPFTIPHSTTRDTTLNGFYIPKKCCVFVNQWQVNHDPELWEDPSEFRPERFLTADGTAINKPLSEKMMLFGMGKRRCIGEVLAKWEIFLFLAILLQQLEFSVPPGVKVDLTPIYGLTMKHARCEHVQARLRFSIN
# Procedure, shortened: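 Luminescent demethylation readout: Luciferin-ME (100uM, equal to Km) turned over by 20nM CYP1A2 for 60 min at room temperature after NADPH regeneration addition, following 10 min compound preincubation. Normalization used 57 uM furafylline as full inhibition.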
# [7] = target: Glucocorticoid receptor (Homo sapiens) (UniProt P04150); assay: GR-EFC Redistribution (AID 451; calls by dose curve; also: potency is read from the fitted curve at half-maximal effect); settings: CHO-K1 GR-EFC translocation, beta-gal luminescence, 2 h
# Procedure, shortened: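 CHO-K1 cells stably expressing nuclear-localized β-gal enzyme acceptor and GR fused C-terminally to the enzyme donor fragment; ligand-driven nuclear translocation restores β-gal by complementation. Compounds titrated up to 46 uM final, 2 h at 37 °C; luminescence read.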
# [8] = target: Mitogen-activated protein kinase 10 (Mus musculus) (UniProt Q61831); assay: JNK3 AlphaScreen Assay (AID 530);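 also: kinase came from lysate of stimulated human HepG2 cells; signal reports phosphorylation of biotinylated GST-cJun 1-79 at Ser73 with 10 µM ATP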
# Procedure, shortened: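 Phosphorylation of biotinylated GST-cJun(1-79) at Ser73 is measured by AlphaScreen proximity luminescence. Enzyme is JNK3 in HepG2 lysates activated with interleukin-1beta and tumor necrosis factor alpha; ATP is 10 uM final.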
# [9] = Cell Viability - BJ (AID 421; calls by dose curve;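 also: potency is read from the fitted curve at half-maximal effect; cells exposed to compound for 40 hours at 37 °C before readout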); settings: BJ fibroblast viability, qHTS
# Procedure, shortened: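 Cytotoxicity as drop in intracellular ATP (CellTiter-Glo, 20 min RT) after 40 hr compound exposure of BJ fibroblasts at 37 °C. Titrations scaled between DMSO and 100 uM tamoxifen, Hill-fitted for AC50.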
# [10] = Cell Viability - Jurkat (AID 426;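 active = dose-dependent loss of cell ATP signal giving a full or clear fitted curve, ranked by lower potency value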; also: potency is read from the fitted curve at half-maximal effect); settings: qHTS
# Procedure, shortened: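 Cytotoxicity taken as drop in cellular ATP (CellTiter-Glo luminescence, 20 min room temperature) after 40 hr, 37C treatment of 5000 Jurkat Clone E6-1 cells per well; concentration-response fitted with Hill equation for AC50.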
# [11] = Cell Viability - Hek293 (AID 427;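 active = compounds whose dose-response curve shows a full or clear partial loss of cell viability, called from curve shape rather than a numeric limit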;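 also: potency is read from the fitted curve at half-maximal effect; cells exposed to compound for 40 hours at 37 °C before reading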); settings: qHTS
# Procedure, shortened: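 Luminescent ATP content (CellTiter-Glo, 20 min at room temperature) was measured after a 40 hr, 37 °C compound exposure of HEK293 cells. AC50 values came from Hill-equation fits of qHTS concentration-response data normalized to DMSO and 100 uM tamoxifen.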
# [12] = Cell Viability - MRC5 (AID 434; calls by dose curve;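 also: potency is read from the fitted curve at half-maximal effect; potency reflects cytotoxicity seen as loss of intracellular ATP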); settings: MRC5 lung fibroblast viability, qHTS
# Procedure, shortened: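 Decrease in intracellular ATP, quantified by luciferase light output, reflects compound toxicity toward MRC5 cells exposed for 40 hr in complete culture medium. Concentration-response curves, scaled between DMSO and 100 uM tamoxifen, gave AC50 values.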
# [13] = Cell Viability - SK-N-SH (AID 435; calls by dose curve;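 also: potency is read from the fitted curve at half-maximal effect; compound exposure lasted 40 h at 37 °C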); settings: SK-N-SH neuroblastoma cell viability qHTS
# Procedure, shortened: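 Human neuroblastoma line, 40 h exposure at 37 °C, ATP quantified via luciferase luminescence; DMSO and 100 uM tamoxifen define 0 and 100% inhibition for AC50 fitting.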
# [14] = Cell Viability - N2a (AID 540; active = well fitted curve in the direction sought with a large enough effect; an effect the other way counts as inactive or inconclusive; also: nearly all actives have a fitted effect of over 45% in size)
# Procedure, shortened: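 CellTiter-Glo ATP luminescence, read 20 min after reagent at room temperature, reported viability following 40 h compound treatment at 37 °C. N2a mouse neuroblastoma cells seeded 1500/well; Hill equation gave AC50.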
# [15] = Cell Viability - NIH 3T3 (AID 541; active = well fitted curve in the direction sought with a large enough effect; an effect the other way counts as inactive or inconclusive; also: nearly all actives have a fitted effect of over 25% in size); settings: NIH 3T3 cell viability, qHTS; activity change, negative = cytotoxicity: at 92.2 µM (top of the series)
# Procedure, shortened: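 Intracellular ATP (CellTiter-Glo luminescence, 20 min at room temperature) measured after 40 hr compound exposure at 37 °C of 1000 NIH 3T3 mouse fibroblasts/well in complete medium; AC50 derived by Hill-equation modelling of qHTS concentration-response curves.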
# [16] = Cell Viability - HUV-EC-C (AID 542; active = well fitted curve in the direction sought with a large enough effect; an effect the other way counts as inactive or inconclusive; also: nearly all actives have a fitted effect of over 35% in size)
# Procedure, shortened: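 CellTiter-Glo luminescence measured ATP loss in HUV-EC-C cells (1000/well) after 40 hr compound exposure at 37 °C, in complete culture medium. Concentration-response data were Hill-fitted to give AC50.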
# [17] = Cell Viability - SH-SY5Y (AID 544; active = well fitted curve in the direction sought with a large enough effect; an effect the other way counts as inactive or inconclusive; also: nearly all actives have a fitted effect of over 55% in size); settings: SH-SY5Y neuroblastoma cell viability; viability change, negative = cytotoxic: at 92.2 µM (top of the series)
# Procedure, shortened: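 Cytotoxicity measured via ATP-dependent luciferase luminescence (CellTiter-Glo) following 40 h, 37 °C exposure of 1500 SH-SY5Y cells per well. Concentration-response data were fitted with the standard Hill equation to give AC50.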
# [18] = Cell Viability - Renal Proximal Tubule (AID 545; active = well fitted curve in the direction sought with a large enough effect; an effect the other way counts as inactive or inconclusive; also: nearly all actives have a fitted effect of over 40% in size)
# Procedure, shortened: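 In this qHTS format, normal rat kidney-derived proximal tubule cells in complete culture medium receive compound titrations, then sit 40 hours at 37 °C before luciferase-based ATP quantitation; potency is reported as AC50 from concentration-response curves.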
# [19] = Cell Viability - Mesenchymal (AID 546; active = well fitted curve in the direction sought with a large enough effect; an effect the other way counts as inactive or inconclusive;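 also: cells exposed to compound for 40 hours before reading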)
# Procedure, shortened: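 In this qHTS cytotoxicity format, glomerulus-derived human mesenchymal kidney cells received compound for 40 hr, then luciferase-based ATP quantitation. Concentration-response data were fitted with the Hill equation.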
# [20] = at 17.2 µM (top of the series) unless noted
smiles,measurement,setting,value
O=C(O)CCNC(=O)c1ccccc1,outcome,[1],inactive
same,"activity change, negative = inhibition",[2]; [20],3.54%
same,outcome,[3],inactive
same,Potency,[4],> 20.6 µM
Nc1ccc(S(=O)(=O)Nc2cnc3ccccc3n2)cc1,Potency,[5],> 11.4 µM
same,outcome,[1],inactive
same,Potency,[6],inactive
same,"activity change, negative = inhibition",[2]; at 7.69 µM (top of the series),-24.5%
same,"activity change, negative = inhibition",[2]; at 17.2 µM (top of the series),-5.07%
same,outcome,[3],inactive
same,Potency,[4],> 20.6 µM and > 46 µM
same,Potency,[7],> 20.6 µM and > 9.22 µM
same,Potency,[8],inactive
CCN(CC)CCNC(=O)c1cc(Br)c(N)cc1OC,outcome,[1],inactive
same,Potency,[6],10 µM (active)
same,outcome,[3],inactive
same,Potency,[8],inactive
CN(C)CCOC(=O)C(c1ccccc1)C1(O)CCCC1 (centres undefined),outcome,[1],inactive
same,"activity change, negative = inhibition",[2]; [20],-76.1% (active)
same,outcome,[3],inactive
same,Potency,[4],> 20.6 µM
CCOc1ccc(NC(C)=O)cc1,outcome,[1],inactive
same,Potency,[9],> 92 µM
same,Potency,[10],> 92 µM
same,Potency,[11],> 92 µM
same,Potency,[12],> 92 µM
same,Potency,[13],> 92 µM
same,"activity change, negative = inhibition",[2]; [20],3.42%
same,outcome,[3],inactive
same,Potency,[4],> 20.6 µM
same,Potency,[7],> 20.6 µM
same,Potency,[8],inactive
same,Potency,[14],inactive
same,"activity change, negative = cytotoxicity",[15],-21.8%
same,outcome,[16],inactive
same,"viability change, negative = cytotoxic",[17],-11.1%
same,outcome,[18],inactive
same,outcome,[19],inactive
CCc1oc2ccccc2c1C(=O)c1cc(Br)c(O)c(Br)c1,Potency,[5],> 11.4 µM
same,Potency,[4],> 20.6 µM and > 46 µM
same,Potency,[7],> 20.6 µM and > 9.22 µM
same,Potency,[8],inactive
O=C1C(CCS(=O)c2ccccc2)C(=O)N(c2ccccc2)N1c1ccccc1 (centres undefined),outcome,[1],inactive
same,Potency,[6],inactive
same,"activity change, negative = inhibition",[2]; [20],-0.885% and -5.88%
same,outcome,[3],inactive
same,Potency,[4],> 20.6 µM
same,Potency,[7],> 20.6 µM
same,Potency,[8],inactive
CCN(CC)CCNc1ccc(CO)c2sc3ccccc3c(=O)c12,outcome,[1],inactive
same,Potency,[6],0.126 µM (active)
same,"activity change, negative = inhibition",[2]; [20],-29.8%
same,Potency,[4],> 20.6 µM
same,Potency,[7],> 20.6 µM
same,Potency,[8],inactive
CC(C)(C)NC[C@H](O)COc1nsnc1N1CCOCC1,outcome,[1],inactive
same,"activity change, negative = inhibition",[2]; at 17.2 µM (top of the series),1.16% and 3.92%
same,"activity change, negative = inhibition",[2]; at 38 µM (top of the series),-1.27%
same,outcome,[3],inactive
same,Potency,[4],> 46 µM and > 20.6 µM
same,Potency,[7],> 46 µM and > 20.6 µM
same,Potency,[8],inactive
O=C1C(O)=C(O)C(=O)C(O)=C1O,outcome,[1],inactive
same,Potency,[6],inactive
same,"activity change, negative = inhibition",[2]; [20],-6.65%
same,outcome,[3],inactive
same,Potency,[4],> 20.6 µM
same,Potency,[7],> 20.6 µM
same,Potency,[8],inactive
Cc1cc(-c2ccccc2)nnc1NCCN1CCOCC1,outcome,[1],inactive
same,Potency,[6],10 µM (active)
same,"activity change, negative = inhibition",[2]; [20],-10.7% and -25.7%
same,outcome,[3],inactive
same,Potency,[8],inactive
CCCc1ncc(C[n+]2ccccc2C)c(N)n1,outcome,[1],inactive
same,Potency,[6],inactive
same,"activity change, negative = inhibition",[2]; [20],-11.4%
same,outcome,[3],inactive
same,Potency,[4],> 20.6 µM
same,Potency,[7],> 20.6 µM
same,Potency,[8],inactive
Nc1ccc(C(=O)NCC(=O)O)cc1,outcome,[1],inactive
same,Potency,[6],inactive
same,"activity change, negative = inhibition",[2]; [20],3.72%
same,outcome,[3],inactive
same,Potency,[4],> 20.6 µM
same,Potency,[7],> 20.6 µM
COc1ccc(C(Cl)=C(c2ccc(OC)cc2)c2ccc(OC)cc2)cc1,outcome,[1],inactive
same,Potency,[6],inactive
same,Potency,[9],> 92 µM
same,Potency,[11],> 92 µM
same,Potency,[12],> 92 µM
same,Potency,[13],> 92 µM
same,outcome,[3],inactive
same,Potency,[4],> 20.6 µM
same,Potency,[7],> 20.6 µM
same,Potency,[8],inactive
same,Potency,[14],inactive
same,"activity change, negative = cytotoxicity",[15],-7.28%
same,outcome,[16],inactive
same,"viability change, negative = cytotoxic",[17],-10.7%
same,outcome,[18],inactive
same,outcome,[19],inactive
CCc1cc(Cl)c(OC)c(C(=O)NC[C@@H]2CCCN2CC)c1O,outcome,[1],inactive
same,Potency,[6],3.98 µM (active)
same,outcome,[3],inactive
same,Potency,[4],> 20.6 µM
same,Potency,[7],> 20.6 µM
same,Potency,[8],inactive
C[N+]1(C)CCC(=C(c2ccccc2)c2ccccc2)CC1,outcome,[1],inactive
same,Potency,[6],inactive
same,outcome,[3],inactive
same,Potency,[4],> 20.6 µM
same,Potency,[7],> 20.6 µM
same,Potency,[8],inactive
CCCCNc1ccc(C(=O)OCCOCCOCCOCCOCCOCCOCCOCCOCCOC)cc1,outcome,[1],inactive
same,Potency,[6],inactive
same,"activity change, negative = inhibition",[2]; [20],-6.05%
same,outcome,[3],inactive
same,Potency,[4],> 20.6 µM
same,Potency,[7],> 20.6 µM
same,Potency,[8],inactive
CC(O)Cn1cnc2c1c(=O)n(C)c(=O)n2C (centres undefined),outcome,[1],inactive
same,"activity change, negative = inhibition",[2]; [20],10.8%
same,outcome,[3],inactive
NCCNc1cccc2ccccc12,Potency,[9],> 92 µM
same,Potency,[12],> 92 µM
same,Potency,[13],> 92 µM
same,Potency,[8],inactive
same,Potency,[14],inactive
same,"activity change, negative = cytotoxicity",[15],-24.9%
same,outcome,[16],inactive
same,outcome,[18],inactive
same,outcome,[19],inactive
